Assay in all cases: DAPPL (digital affinity profiling via proximity ligation, sequencing); 10 mM Tris-HCl pH 7.5, 50 mM NaCl, 1 mM DTT, 4% glycerol, room temperature, 30 min; GST-TFs on glutathione beads, 16-mer random dsDNA library, 0.1% formaldehyde crosslink after washing; high values mean tight binding
The target of one experiment is T1, FLI1 (Homo sapiens, UniProt Q01543 1-452).
T1 sequence: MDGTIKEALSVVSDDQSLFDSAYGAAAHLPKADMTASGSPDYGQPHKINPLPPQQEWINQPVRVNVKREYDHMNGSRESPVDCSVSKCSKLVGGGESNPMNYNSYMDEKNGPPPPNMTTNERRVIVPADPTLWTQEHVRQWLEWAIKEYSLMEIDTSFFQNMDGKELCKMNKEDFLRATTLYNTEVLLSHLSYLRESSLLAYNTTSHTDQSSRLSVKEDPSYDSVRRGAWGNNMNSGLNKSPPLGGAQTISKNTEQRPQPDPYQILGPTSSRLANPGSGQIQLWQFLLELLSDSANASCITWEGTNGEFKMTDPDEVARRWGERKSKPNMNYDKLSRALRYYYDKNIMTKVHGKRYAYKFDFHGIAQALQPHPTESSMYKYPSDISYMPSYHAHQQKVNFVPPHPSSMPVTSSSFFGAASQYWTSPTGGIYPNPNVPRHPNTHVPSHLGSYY
Conditions: protein: recombinant; tags: N-terminal GST; dsDNA, one strand shown. The essentials:
(§1)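 Human transcription factors were made in yeast as GST fusions, captured on glutathione beads and barcoded with DNA. With a tag-only sample included, the pool was incubated with 200 nmole of a random double-stranded 16-mer DNA library in Tris/NaCl/DTT/glycerol buffer at room temperature for 30 min, then crosslinked with 0.1% formaldehyde after washing, ligated by proximity, amplified and sequenced. For binding signal, each hexamer's read frequency for a factor is divided by its frequency for the tag-only sample.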

In a further experiment the target is T2, ELK1 (Homo sapiens, UniProt P19419 1-428).
T2 sequence: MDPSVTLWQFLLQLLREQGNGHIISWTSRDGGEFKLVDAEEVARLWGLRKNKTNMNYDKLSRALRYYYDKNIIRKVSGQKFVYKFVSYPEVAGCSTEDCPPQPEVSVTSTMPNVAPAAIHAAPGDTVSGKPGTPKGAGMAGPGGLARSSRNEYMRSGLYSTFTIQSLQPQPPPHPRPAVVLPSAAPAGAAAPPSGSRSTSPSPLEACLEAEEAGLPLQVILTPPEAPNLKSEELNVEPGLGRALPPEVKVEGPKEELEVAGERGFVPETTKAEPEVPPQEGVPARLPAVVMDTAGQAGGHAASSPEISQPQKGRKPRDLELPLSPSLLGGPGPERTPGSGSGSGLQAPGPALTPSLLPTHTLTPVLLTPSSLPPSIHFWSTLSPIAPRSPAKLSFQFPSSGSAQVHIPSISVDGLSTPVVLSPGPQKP
Conditions: protein: recombinant; tags: N-terminal GST; dsDNA, one strand shown. A digest of the protocol:
as §1

Another experiment has as its target T3, GABPA (Homo sapiens, UniProt Q06546 1-454).
T3 sequence: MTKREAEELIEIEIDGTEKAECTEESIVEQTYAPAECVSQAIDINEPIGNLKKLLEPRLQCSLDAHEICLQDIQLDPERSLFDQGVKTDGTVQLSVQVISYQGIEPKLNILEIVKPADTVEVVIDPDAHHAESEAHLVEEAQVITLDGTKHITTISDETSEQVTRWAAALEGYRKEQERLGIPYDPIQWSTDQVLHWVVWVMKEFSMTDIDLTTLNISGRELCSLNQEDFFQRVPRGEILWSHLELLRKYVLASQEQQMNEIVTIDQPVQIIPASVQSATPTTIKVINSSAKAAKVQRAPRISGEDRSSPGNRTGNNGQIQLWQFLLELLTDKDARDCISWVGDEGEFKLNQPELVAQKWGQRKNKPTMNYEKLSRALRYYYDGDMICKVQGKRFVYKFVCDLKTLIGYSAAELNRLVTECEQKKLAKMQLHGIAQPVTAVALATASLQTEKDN
Conditions: protein: recombinant; tags: N-terminal GST; dsDNA, one strand shown. The essentials:
as §1

The next experiment has as its target T4, ERG (Homo sapiens, UniProt P11308 1-479).
T4 sequence: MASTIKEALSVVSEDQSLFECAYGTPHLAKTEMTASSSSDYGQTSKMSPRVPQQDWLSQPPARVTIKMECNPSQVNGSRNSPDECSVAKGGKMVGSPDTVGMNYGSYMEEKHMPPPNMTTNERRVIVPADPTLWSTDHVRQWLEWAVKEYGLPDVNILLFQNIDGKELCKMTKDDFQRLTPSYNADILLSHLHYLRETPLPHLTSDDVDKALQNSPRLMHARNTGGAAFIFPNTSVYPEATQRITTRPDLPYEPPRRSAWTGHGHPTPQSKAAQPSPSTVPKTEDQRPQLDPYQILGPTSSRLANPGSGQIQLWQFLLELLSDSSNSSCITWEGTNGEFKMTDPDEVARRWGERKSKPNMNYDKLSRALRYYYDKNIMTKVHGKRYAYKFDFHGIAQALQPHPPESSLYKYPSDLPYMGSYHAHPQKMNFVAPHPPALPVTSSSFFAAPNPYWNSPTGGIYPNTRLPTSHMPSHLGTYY
Conditions: protein: recombinant; tags: N-terminal GST; dsDNA, one strand shown. A digest of the protocol:
as §1

The target of a further experiment is ELF1 (Homo sapiens, UniProt P32519 1-619). Conditions: protein: recombinant; tags: N-terminal GST; dsDNA, one strand shown. A digest of the protocol: as §1
ELF1, sequence (P32519 whole entry): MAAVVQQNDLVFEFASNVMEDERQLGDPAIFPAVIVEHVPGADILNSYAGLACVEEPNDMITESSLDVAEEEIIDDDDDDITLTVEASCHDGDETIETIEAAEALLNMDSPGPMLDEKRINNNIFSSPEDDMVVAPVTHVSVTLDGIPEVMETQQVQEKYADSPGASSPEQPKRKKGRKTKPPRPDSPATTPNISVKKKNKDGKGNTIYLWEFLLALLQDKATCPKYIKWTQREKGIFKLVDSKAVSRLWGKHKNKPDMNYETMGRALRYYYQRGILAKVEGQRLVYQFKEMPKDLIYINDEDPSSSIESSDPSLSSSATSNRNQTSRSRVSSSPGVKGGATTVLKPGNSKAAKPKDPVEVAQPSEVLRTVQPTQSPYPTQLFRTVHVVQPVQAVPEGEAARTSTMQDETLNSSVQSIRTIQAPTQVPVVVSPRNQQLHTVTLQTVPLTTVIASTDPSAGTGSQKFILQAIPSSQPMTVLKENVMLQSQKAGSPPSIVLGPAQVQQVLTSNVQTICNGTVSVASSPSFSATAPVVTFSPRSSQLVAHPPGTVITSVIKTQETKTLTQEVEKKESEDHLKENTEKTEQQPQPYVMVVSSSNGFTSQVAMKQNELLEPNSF
Another experiment deals with T5, EHF (Homo sapiens, UniProt Q9NZC4 1-300).
T5 sequence: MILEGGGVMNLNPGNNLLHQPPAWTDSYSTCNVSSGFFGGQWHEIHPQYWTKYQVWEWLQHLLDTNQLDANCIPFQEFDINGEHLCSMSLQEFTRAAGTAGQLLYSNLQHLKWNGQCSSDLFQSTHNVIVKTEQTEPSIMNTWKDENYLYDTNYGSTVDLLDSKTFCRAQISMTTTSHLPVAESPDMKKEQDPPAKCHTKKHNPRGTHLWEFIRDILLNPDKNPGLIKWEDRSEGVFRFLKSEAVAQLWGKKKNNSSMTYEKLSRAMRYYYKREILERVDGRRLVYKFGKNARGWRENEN
Conditions: protein: recombinant; tags: N-terminal GST; dsDNA, one strand shown. A digest of the protocol: as §1

The target of another experiment is SPI1 (Homo sapiens, UniProt P17947 1-270). Conditions: protein: recombinant; tags: N-terminal GST; dsDNA, one strand shown. The essentials:
as §1

The target in another experiment is SPIB (Homo sapiens, UniProt Q01892 1-262). Conditions: protein: recombinant; tags: N-terminal GST; dsDNA, one strand shown. A digest of the protocol: as §1
SPIB, sequence (Q01892 whole entry): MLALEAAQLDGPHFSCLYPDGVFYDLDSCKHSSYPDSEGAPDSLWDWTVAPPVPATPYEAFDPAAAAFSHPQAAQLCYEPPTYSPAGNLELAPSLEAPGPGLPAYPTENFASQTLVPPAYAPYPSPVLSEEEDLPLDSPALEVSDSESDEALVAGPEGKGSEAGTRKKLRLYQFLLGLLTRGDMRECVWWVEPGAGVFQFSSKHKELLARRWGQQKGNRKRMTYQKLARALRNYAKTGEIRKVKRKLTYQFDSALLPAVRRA
The next experiment concerns the target T6, ELK3 (Homo sapiens, UniProt P41970 1-407).
T6 sequence: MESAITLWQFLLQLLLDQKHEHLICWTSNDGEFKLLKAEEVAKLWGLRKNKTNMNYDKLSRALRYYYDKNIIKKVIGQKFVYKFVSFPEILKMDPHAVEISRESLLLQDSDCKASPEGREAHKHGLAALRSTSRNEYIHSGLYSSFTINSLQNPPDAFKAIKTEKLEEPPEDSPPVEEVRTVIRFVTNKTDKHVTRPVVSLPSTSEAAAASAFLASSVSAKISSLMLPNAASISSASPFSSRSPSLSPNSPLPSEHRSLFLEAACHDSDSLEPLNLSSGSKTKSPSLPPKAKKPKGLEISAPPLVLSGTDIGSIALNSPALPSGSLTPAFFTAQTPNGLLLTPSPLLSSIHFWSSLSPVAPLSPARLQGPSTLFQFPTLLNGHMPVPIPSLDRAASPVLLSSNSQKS
Conditions: protein: recombinant; tags: N-terminal GST; dsDNA, one strand shown. The essentials:
as §1

The next experiment deals with T7, FEV (Homo sapiens, UniProt Q99581 1-238).
T7 sequence: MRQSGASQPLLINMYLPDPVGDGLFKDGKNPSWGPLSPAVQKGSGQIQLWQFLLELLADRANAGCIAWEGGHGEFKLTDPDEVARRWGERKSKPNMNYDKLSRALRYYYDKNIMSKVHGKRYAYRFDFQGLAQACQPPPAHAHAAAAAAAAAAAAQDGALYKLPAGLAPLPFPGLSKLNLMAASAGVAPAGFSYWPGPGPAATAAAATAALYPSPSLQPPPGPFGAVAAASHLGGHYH
Conditions: protein: recombinant; tags: N-terminal GST; dsDNA, one strand shown. A digest of the protocol: as §1

The target in a further experiment is ETV5 (Homo sapiens, UniProt P41161 1-510). Conditions: protein: recombinant; tags: N-terminal GST; dsDNA, one strand shown. A digest of the protocol: as §1
ETV5, sequence (P41161 whole entry): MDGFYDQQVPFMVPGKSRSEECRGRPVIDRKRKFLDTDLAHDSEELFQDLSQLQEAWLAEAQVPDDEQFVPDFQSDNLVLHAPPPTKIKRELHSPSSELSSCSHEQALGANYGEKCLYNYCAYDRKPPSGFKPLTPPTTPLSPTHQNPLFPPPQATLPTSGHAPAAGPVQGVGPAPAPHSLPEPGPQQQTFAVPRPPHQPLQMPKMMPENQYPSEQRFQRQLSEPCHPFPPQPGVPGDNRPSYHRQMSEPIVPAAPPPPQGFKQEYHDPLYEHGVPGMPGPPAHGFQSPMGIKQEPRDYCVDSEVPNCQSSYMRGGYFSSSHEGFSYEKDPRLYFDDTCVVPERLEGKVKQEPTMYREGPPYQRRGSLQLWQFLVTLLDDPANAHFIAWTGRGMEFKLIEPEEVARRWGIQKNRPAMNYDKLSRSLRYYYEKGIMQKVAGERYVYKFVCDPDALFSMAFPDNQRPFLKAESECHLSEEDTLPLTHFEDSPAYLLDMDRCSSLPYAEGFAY
A further experiment has as its target HSF1 (Homo sapiens, UniProt Q00613 1-529). Conditions: protein: recombinant; tags: N-terminal GST; chain copies: 3; dsDNA, one strand shown. The essentials:
as §1

The next experiment addresses T8, SPIC (Homo sapiens, UniProt Q8N5J4 1-248).
T8 sequence: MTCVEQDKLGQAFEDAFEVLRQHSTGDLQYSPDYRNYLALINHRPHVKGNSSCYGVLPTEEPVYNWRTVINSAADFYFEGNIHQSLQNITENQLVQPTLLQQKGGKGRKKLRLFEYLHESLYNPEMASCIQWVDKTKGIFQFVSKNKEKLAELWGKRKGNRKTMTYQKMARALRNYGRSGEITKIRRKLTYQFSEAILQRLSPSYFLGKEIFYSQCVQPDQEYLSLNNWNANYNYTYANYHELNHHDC
Conditions: protein: recombinant; tags: N-terminal GST; dsDNA, one strand shown. A digest of the protocol: as §1

The target in another experiment is ELF4 (Homo sapiens, UniProt Q99607 1-663). Conditions: protein: recombinant; tags: N-terminal GST; dsDNA, one strand shown. The essentials:
as §1

For another experiment, the target named is T9, ELK4 (Homo sapiens, UniProt P28324-2 1-405).
T9 sequence: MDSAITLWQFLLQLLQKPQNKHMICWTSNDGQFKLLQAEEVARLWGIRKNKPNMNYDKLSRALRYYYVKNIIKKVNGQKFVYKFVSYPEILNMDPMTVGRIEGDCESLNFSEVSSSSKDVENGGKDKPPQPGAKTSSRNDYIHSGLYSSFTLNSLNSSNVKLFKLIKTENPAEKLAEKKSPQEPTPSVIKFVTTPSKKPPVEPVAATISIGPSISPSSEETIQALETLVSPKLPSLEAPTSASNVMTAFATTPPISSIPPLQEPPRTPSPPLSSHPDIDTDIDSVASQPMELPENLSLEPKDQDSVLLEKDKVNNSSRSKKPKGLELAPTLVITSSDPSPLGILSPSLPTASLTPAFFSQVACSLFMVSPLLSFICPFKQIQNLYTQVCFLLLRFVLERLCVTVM
Conditions: protein: recombinant; tags: N-terminal GST; dsDNA, one strand shown. A digest of the protocol: as §1

In another experiment the target is T10, ETV2 (Homo sapiens, UniProt O00321 1-342).
T10 sequence: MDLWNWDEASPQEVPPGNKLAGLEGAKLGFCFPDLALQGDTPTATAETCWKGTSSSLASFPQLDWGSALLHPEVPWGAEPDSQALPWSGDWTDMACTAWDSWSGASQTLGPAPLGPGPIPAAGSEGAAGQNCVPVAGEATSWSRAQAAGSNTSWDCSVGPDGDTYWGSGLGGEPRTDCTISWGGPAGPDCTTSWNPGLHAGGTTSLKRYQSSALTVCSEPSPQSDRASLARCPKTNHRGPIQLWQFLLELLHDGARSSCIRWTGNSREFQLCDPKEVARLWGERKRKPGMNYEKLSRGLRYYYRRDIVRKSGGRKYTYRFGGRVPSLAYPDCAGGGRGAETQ
Conditions: protein: recombinant; tags: N-terminal GST; dsDNA, one strand shown. A digest of the protocol:
as §1

A further experiment addresses T11, ELF3 (Homo sapiens, UniProt P78545 1-371).
T11 sequence: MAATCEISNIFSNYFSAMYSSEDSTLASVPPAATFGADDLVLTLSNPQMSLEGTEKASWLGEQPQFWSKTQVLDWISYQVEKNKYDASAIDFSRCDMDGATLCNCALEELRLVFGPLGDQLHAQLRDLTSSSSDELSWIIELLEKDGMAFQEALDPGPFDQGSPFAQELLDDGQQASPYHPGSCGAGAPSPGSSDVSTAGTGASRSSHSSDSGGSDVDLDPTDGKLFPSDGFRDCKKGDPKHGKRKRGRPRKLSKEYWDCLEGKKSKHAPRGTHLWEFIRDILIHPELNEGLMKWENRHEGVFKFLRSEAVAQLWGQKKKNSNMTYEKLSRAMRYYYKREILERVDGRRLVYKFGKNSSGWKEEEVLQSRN
Conditions: protein: recombinant; tags: N-terminal GST; dsDNA, one strand shown. The essentials: as §1

The target of the next experiment is ETV1 (Homo sapiens, UniProt P50549 1-477). Conditions: protein: recombinant; tags: N-terminal GST; dsDNA, one strand shown. A digest of the protocol:
as §1

ELF4, sequence (Q99607 whole entry): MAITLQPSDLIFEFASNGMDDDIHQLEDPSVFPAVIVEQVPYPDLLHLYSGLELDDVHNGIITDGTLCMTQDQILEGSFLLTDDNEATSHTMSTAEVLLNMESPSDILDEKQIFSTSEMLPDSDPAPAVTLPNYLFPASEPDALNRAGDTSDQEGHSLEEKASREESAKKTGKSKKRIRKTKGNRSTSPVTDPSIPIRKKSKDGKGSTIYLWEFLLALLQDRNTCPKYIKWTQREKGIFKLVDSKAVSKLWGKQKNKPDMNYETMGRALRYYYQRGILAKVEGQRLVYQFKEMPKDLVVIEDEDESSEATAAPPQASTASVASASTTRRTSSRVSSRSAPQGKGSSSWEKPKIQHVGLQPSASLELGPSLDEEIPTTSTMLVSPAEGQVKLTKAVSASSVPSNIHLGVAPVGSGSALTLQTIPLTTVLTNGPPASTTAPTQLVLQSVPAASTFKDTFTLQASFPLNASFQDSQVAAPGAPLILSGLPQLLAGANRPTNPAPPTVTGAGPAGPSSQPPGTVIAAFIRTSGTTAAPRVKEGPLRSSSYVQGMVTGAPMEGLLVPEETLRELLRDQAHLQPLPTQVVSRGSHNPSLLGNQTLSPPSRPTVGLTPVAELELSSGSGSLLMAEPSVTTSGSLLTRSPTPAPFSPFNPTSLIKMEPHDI
ETV1, sequence (P50549 whole entry): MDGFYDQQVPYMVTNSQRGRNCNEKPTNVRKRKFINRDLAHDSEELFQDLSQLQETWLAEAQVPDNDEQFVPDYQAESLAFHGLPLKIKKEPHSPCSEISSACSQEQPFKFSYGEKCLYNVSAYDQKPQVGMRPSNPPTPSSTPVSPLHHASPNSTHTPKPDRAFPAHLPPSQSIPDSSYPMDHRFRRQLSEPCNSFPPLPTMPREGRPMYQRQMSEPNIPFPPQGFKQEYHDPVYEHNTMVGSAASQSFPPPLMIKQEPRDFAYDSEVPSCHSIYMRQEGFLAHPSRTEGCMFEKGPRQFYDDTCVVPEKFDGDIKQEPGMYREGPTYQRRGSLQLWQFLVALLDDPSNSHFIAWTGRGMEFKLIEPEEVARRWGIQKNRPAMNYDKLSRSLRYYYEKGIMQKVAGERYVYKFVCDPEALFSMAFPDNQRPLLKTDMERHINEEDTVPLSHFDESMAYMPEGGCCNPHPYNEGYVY
HSF1, sequence (Q00613 whole entry): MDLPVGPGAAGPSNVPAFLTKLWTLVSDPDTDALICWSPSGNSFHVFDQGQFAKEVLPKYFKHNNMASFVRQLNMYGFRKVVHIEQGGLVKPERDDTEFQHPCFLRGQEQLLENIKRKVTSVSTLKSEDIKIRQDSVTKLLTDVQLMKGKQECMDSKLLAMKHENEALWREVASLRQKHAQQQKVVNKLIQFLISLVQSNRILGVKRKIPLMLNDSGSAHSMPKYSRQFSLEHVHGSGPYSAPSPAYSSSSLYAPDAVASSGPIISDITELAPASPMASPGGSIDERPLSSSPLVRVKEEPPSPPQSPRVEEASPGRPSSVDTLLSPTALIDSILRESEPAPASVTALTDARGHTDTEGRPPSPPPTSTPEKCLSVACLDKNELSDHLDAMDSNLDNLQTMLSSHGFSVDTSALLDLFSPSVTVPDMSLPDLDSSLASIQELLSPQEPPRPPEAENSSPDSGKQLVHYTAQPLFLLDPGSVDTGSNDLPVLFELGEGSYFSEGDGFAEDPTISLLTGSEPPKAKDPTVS

As for AACTTG, the binding signal with FLI1 is 1.26 fold enrichment (6-mer frequency, TF over GST control); in the experiment with ELK1, 1.2 fold enrichment (6-mer frequency, TF over GST control); with GABPA, 1.18 fold enrichment (6-mer frequency, TF over GST control); with ERG it was 1.11 fold enrichment (6-mer frequency, TF over GST control); with ELF1, 1.21 fold enrichment (6-mer frequency, TF over GST control); with EHF it was 1.14 fold enrichment (6-mer frequency, TF over GST control). Moreover, the binding signal with SPI1 is 1.15 fold enrichment (6-mer frequency, TF over GST control); with SPIB, 1.19 fold enrichment (6-mer frequency, TF over GST control); in the experiment with ELK3, 1.08 fold enrichment (6-mer frequency, TF over GST control); with FEV, 1.17 fold enrichment (6-mer frequency, TF over GST control); with ETV5, 1.14 fold enrichment (6-mer frequency, TF over GST control); in the experiment with HSF1, 1.09 fold enrichment (6-mer frequency, TF over GST control). Besides, the binding signal is 1.27 fold enrichment (6-mer frequency, TF over GST control) with SPIC; 1.28 fold enrichment (6-mer frequency, TF over GST control) with ELF4; 1.11 fold enrichment (6-mer frequency, TF over GST control) in the experiment with ELK4; 1.12 fold enrichment (6-mer frequency, TF over GST control) with ETV2; 1.19 fold enrichment (6-mer frequency, TF over GST control) with ELF3; 1.05 fold enrichment (6-mer frequency, TF over GST control) with ETV1.

The values are drawn from publication PMC7862700, “An all-to-all approach to the identification of sequence-specific readers for epigenetic DNA modifications on cytosine”.
